According to PubChem BioAssay (NCI):
The panel holds about 83,000 compounds, 20% with a hit somewhere; the sample as a whole holds those more often.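 In brief: 96-well plates, 48 h treatment, single concentration, percent growth endpoint.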 Unmarked numbers belong to inactive results. The source made the active and inactive calls.

The molecules below were run on CAKI-1 renal (assay: NCI-60 one-dose screen, 48 h (100 = growth as untreated, 0 = no growth, -100 = all killed)). Conditions: 10 µM.
Description: Growth inhibition of the CAKI-1 human tumor cell line is measured as a screen for anti-cancer activity. Cells are grown in 96 well plates and exposed to the test compound for 48 hours. Compounds are tested at a single concentration, which is 10^-5 M for most compounds. The reported endpoint is percent growth (GI% or GIPRCNT), where numbers from 0 - 100% represent growth inhibition, and numbers from -100% - 0 represent cell death. For example, a value of 40 represents 60% growth inhibition. A value of 0 means no net growth occurred over the course of the experiment. A value of -40 indicates 40% of cells at the beginning of the experiment died by the end of the experiment. A value of -100 means all cells are dead at the end of the experiment.
NCI-60 Human Tumor Cell Lines Screen was performed using the standard one-dose NCI protocol, which is described in more detail at https://dtp.cancer.gov/discovery_development/nci-60/default.htm.
Compounds with GIPRCNT values below 10 were considered active. Activity score was based on GIPRCNT using the following formula: […]
Score is 0 for GIPRCNT values of 100 or above, 50 for GIPRCNT values of 0, and 100 for GIPRCNT values of -100.

| Structure (SMILES) | growth |
| --- | --- |
| O=C(O)CNS(=O)(=O)c1ccc(OCCOc2ccc(S(=O)(=O)NCC(=O)O)cc2)cc1 | 99.5% |
| CCOc1nc(-c2ccccc2)cc2c(O)c(C(=O)N/N=C/c3ccc(OC)cc3)[nH]c(=O)c12 | 92.5% |
| COc1ccc(CCc2nc3cc(-c4c(C)noc4C)ccc3n2CCN2CCOCC2)cc1 | 57.2% |
| COc1ccc(-c2nnc(SC/C(=N\O)c3ccccc3)o2)cc1 | 95.1% |
| Cc1ccc2c3c(cccc13)-c1ccccc1C2=O | 89% |
| COc1ccc(-c2nsc3c2NC(=O)CC3c2cccc(Cl)c2)cc1 (stereo not given) | 18.4% |
| COc1ccc(S(=O)(=O)Nc2cc(/C=C\c3cc(OC)c(OC)c(OC)c3)ccc2OC)cc1 | 26% |
| CS(=O)(=O)Nc1ccc(Nc2c3ccccc3nc3cc(Cl)ccc23)cc1 | 6.38% (active) |
| O=C(Nc1cccc(Cl)c1)OCC(COC(=O)Nc1cccc(Cl)c1)(COC(=O)Nc1cccc(Cl)c1)[N+](=O)[O-] | 49.8% |
| C#Cc1ccc(-n2c(/C=C/c3cc(OC)c(OC)c(OC)c3)nc3ncccc3c2=O)cc1 | 64.2% |
| CCCCc1ccc(NC(=O)N(CCCl)N=O)cc1 | 99.3% |
| CCOC(=O)C(CCC1=NC(C)(C)CC(C)O1)C(=O)OCC (stereo not given) | 45.7% |
| Cc1cc(C(C)(C)CC(C)(C)C)ccc1OCCOCC[N+](C)(C)Cc1ccccc1 | 89.1% |
| CCCCCCCCCCCCCCCCCBr | 97.2% |
| NS(=O)(=O)c1ccc(N2N=C(c3ccc(-c4ccccc4)cc3)CC2c2ccc(Cl)cc2)cc1 (stereo not given) | 78.7% |
| CC(C)(C)CC(C)(C)c1ccc(O)c(Cc2ccc(Cl)cc2Cl)c1 | -83.3% (active) |
| COC(=O)c1c(C)nc(Nc2nc3ccccc3s2)nc1-c1ccc(Cl)cc1Cl | 99.6% |
| COc1ccc(Nc2ccnc(N3CCN(c4ccnc5cc(Cl)ccc45)CC3)n2)cc1 | 6.78% (active) |
| COc1ccc(-c2[nH]ncc2-c2cc(OC)c(OC)c(OC)c2)cc1 | 6.08% (active) |
| NC1CCC(Nc2nc(NCc3cc(Cl)ccc3O)c3ncn(C4CCCC4)c3n2)CC1 (stereo not given) | 9.61% (active) |

| Structure (SMILES) | growth |
| --- | --- |
| N/C(=N\O)c1cn(C2OC(CO)C(O)C2O)c2ncnc(N)c12 (stereo not given) | 3.33% (active) |
| O=[N+]([O-])c1ccc(-c2nc(Cl)c3c(n2)CCCC3)o1 | -15.6% (active) |
| CCCCCCCC/C=C/CCCCCCCCC1=NCCN1CCO | 80.5% |
| O=C(Nc1cccc(Cl)c1)Nc1cc2ncncc2cc1OCc1cccc(F)c1 | 14.6% |
| Cn1cnc([N+](=O)[O-])c1/C=C1\Oc2ccc(Cl)cc2C1=O | 78.1% |
| COc1ccc(-c2cc(/C=C3\C(=O)Nc4cc(Cl)ccc43)[nH]n2)cc1 | 29.6% |
| COc1cc(C)c2sc3ccccc3c(=O)c2c1NCCN(C)C | 39.7% |
| COc1cc(C2c3cc4c(cc3C(O)C(CO)C2CO)OCO4)cc(OC)c1OC (stereo not given) | 65.9% |
| CC(C)(C)c1ccc(OCCCCCCN2CCNCC2)cc1 | 75.9% |
| C=CCOc1ccc2c(c1)CC=C1[C@@H]2CC[C@]2(C)C(=O)/C(=N/O)C[C@@H]12 | 50.4% |
| COCCOC(=O)NC(=O)Nc1ccc(/C(=N/O)c2ccc(Cl)cc2)cc1 | 30.6% |
| O=C(Nc1cccc(F)c1)Nc1cccc(Cl)c1 | 88.8% |
| CC(=O)n1nc(C(=O)OC(C)(C)C)c2cc(F)c(F)cc21 | 101% |
| COc1c(C)c(C)c(OC)c2c1[nH]c(=O)c1c3cccnc3cn21 | 104% |
| N#C/C(=C\N1C(=O)/C(=C/c2cccc([N+](=O)[O-])c2)SC1=S)c1nc2ccccc2s1 | 85.2% |
| COc1cc(OC)cc(-c2ccc(-c3ccc(C(=N)N)cn3)o2)c1 | 16.1% |
| COc1cccc(C(=O)NNc2nc(N3CCN(C4CCCCC4)CC3)nc(N3CCN(C(c4ccccc4)c4ccccc4)CC3)n2)c1 | 59.4% |
| COc1ccc(C2=NNC(c3sc(Cl)nc3Cl)C2)cc1 (stereo not given) | 97.4% |
| C=CCn1c(C)nc2cc(Nc3nc(Nc4ccc5nc(C)n(CC=C)c5c4)c4ccccc4n3)ccc21 | -86.4% (active) |
| Clc1cc(Cl)c(Cl)c(-c2nc(-c3cccnc3)cs2)c1 | 48.7% |
